High-throughput results deposited in PubChem BioAssay by National Center for Advancing Translational Sciences (NCATS).
ATXN viability = reduces viability in counter-screen for ATXN expression inhibitors; 400,000 tested, 0.49% active; Potency, µM (top dose mostly 56.7 µM), hits mostly cytotoxic; S2 cells (HEK-293 line with an ATXN2-luciferase reporter) viability, CellTiter-Fluor protease fluorescence, 24 h; also: nearly all actives have a fitted effect of over 40% in size
ATXN2 expr inh = ATXN2 expression inhibition. Potency, µM (highest dose often 57 µM), without a hit: at the top dose activity change, negative = inhibition, most hits filed as inhibitors. HEK-293 ATXN2-luciferase reporter, luminescence, 24 h. 360,000 tested, 0.72% active; also: % is scaled to controls: 0 for no effect and ±100 for the full control effect; nearly all actives have a fitted effect of over 55% in size
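qHTS (up to 57 uM final) was run with 24 h compound exposure of reporter cells at 37 °C. Each well was multiplexed: SteadyGlo luminescence measured ATXN2-luciferase expression after a fluorogenic Gly-Phe-AFC viability readout (25 uM final).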
DT40 TDP1 CPT = growth inhibition of DT40 Tdp1-/-;hTDP1 cells with camptothecin (screen for TDP1 inhibitors) | chicken DT40 Tdp1-/-;hTDP1 cells + 20 nM CPT, ATP luminescence, 48 h | 420,000 tested, 12% active | Potency, µM (doses to about 46.2 µM), inactives show top-dose activity change, negative = growth inhibition, actives largely listed as inhibitors; also: % is scaled to controls: 0 for no effect and ±100 for the full control effect; nearly all actives have a fitted effect of over 55% in size
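Chicken DT40 Tdp1-/- cells stably complemented with human TDP1 were seeded at 400 cells/well in medium containing 20 nM camptothecin, exposed to pin-transferred compounds, and grown at 37 °C for at least 48 hr. Viability was read as ATP luminescence.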
HepG2 tox-1 = counter-screen for TGF-b inhibitors: cytotoxicity in HepG2 cells | Potency, µM (series often up to 46.1 µM), inactives show at the highest dose activity change, negative = cytotoxicity, actives largely listed as cytotoxic | 410,000 tested, 0.76% active | AID 588856 | HepG2 CAGA-GFP viability, ATP luminescence, 18 h
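CellTiter-Glo luminescence gave cytotoxicity after 18 hours at 37 degrees C. The cells were HepG2 CAGA-GFP in 1% FBS DMEM, stimulated with 500 pg/mL TGF-beta after compound addition. %Activity was normalised to no-cell wells (complete cell-killing) and DMSO (no toxicity), and curves were fitted and classified.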
TGFb SMAD3 inh = inhibitors of TGF-b signaling; HepG2 CAGA-GFP TGF-b/SMAD3 reporter, GFP fluorescence, 18 h; TGF-beta stimulated, 500 pg/mL final; Potency, µM (series often up to 46.1 µM), without a hit: top-dose activity, negative = inhibition, most hits filed as inhibitors; 410,000 tested, 1.2% active; AID 588855; also: % is scaled to controls: 0 for no effect and ±100 for the full control effect; nearly all actives have a fitted effect of over 65% in size
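First, reporter cells (HEPG2 CAGA-GFP) rested 2 h at 37 degrees C. Next, compounds were pinned in and TGF-beta added to 500 pg/mL final. After 18 h, GFP was imaged per cell and summed per well.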
DT40 TDP1 no CPT = qHTS for Inhibitors of human tyrosyl-DNA phosphodiesterase 1 (TDP1): qHTS in cells in absence of CPT; Potency, µM (titrated, usually from 46.2 µM), inactives show at the top dose activity change, negative = growth inhibition, usual class: inhibitors; AID 686978, 2013; 420,000 tested, 15% active; DT40 Tdp1-/- hTDP1 cells, no CPT, ATP luminescence, 48 h; also: % is scaled to controls: 0 for no effect and ±100 for the full control effect; nearly all actives have a fitted effect of over 55% in size
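Seeded 400 DT40-hTDP1 cells/well (vehicle DMSO, no 20 nM CPT); pinned compounds; ≥48 hr at 37 °C; CellTiter-Glo luminescence as viability measure.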
TGFb confirm = TGF-b pathway inhibition, cherry-pick retest | shares compounds with TGFb SMAD3 inh | HepG2 CAGA-GFP TGF-b reporter, GFP fluorescence, 18 h; cells stimulated with TGF-beta, 500 pg/mL | Potency, µM (top dose mostly 46.1 µM), inactives show at the top dose activity, negative = inhibition, most hits filed as inhibitors | 1,600 tested, 63% active | AID 720534; also: % is scaled to controls: 0 for no effect and ±100 for the full control effect; nearly all actives have a fitted effect of over 65% in size
HepG2 tox-2 = HepG2 cytotoxicity, TGF-b inhibitor counterscreen. 1,600 tested, 27% active. Potency, µM (series often up to 46.1 µM), without a hit: top-dose activity, negative = cytotoxicity, hits mostly inhibitors. HepG2 CAGA-GFP viability, ATP luminescence, 18 h; cells stimulated with TGF-beta, 500 pg/mL. shares compounds with TGFb SMAD3 inh. AID 720535; also: % is scaled to controls: 0 for no effect and ±100 for the full control effect; nearly all actives have a fitted effect of over 70% in size
CCL64 TGFb inh = TGF-b inhibition, CCL64 orthogonal assay. shares compounds with TGFb SMAD3 inh. Potency, µM (titrated, usually from 46.1 µM), without a hit: at the highest dose activity, negative = inhibition, usual class: inhibitors. CCL64 CAGA-GFP reporter, TGF-b stimulated, GFP fluorescence, 18 h. 1,600 tested, 41% active; also: nearly all actives have a fitted effect of over 65% in size
COP TGFb inh = validation of TGF-b inhibitors in HepG2 COP promoter reporter | 1,600 tested, 3% active | HepG2 COP-GFP TGF-b reporter, GFP fluorescence, 18 h; cells stimulated by added recombinant TGF-beta | Potency, µM (doses to about 46.1 µM), inactives show at the highest dose activity, negative = inhibition, actives largely listed as inhibitors | shares compounds with TGFb SMAD3 inh; also: nearly all actives have a fitted effect of over 70% in size
* = called active by the depositor; i = inactive; ? = inconclusive; . = not tested or not shown. A selection: hits, their analogues and other compounds. The true share with any hit is near 17%. Calls follow the shape of the dose curve; as a rule, active = well fitted curve in the direction sought with a large enough effect; inconclusive = small, poorly fitted or top-dose-only effect, or another doubt; inactive = no such curve, though single readings can be large; an effect the other way counts as inactive or inconclusive. Potency is read from the fitted curve at half-maximal effect.

SMILES	ATXN viability	ATXN2 expr inh	DT40 TDP1 CPT	HepG2 tox-1	TGFb SMAD3 inh	DT40 TDP1 no CPT	TGFb confirm	HepG2 tox-2	CCL64 TGFb inh	COP TGFb inh
COc1ccc(NC(=O)c2c(C(F)(F)F)nn(C)c2SCc2ccccc2Cl)cc1	.	.	-4%	9%	-14%	6%	.	.	.	.
CC(=O)N(c1onc(C)c1C)S(=O)(=O)c1ccc(N)cc1	i	-3%	.	.	.	.	.	.	.	.
CCCCN(CC)C(=O)CSc1nc2n[nH]c(C)c2c(=N)n1-c1cccc(C)c1	?	.	7.3µM*	-30%	7.1µM*	21µM*	?	-18%	?	11%
COc1ccc(CCn2c(=S)[nH]c(=O)c3c(C)cc(C)nc32)cc1OC	.	.	2%	.	.	-19%	.	.	.	.
O=C(NN1C(=O)C2C3CCC(O3)C2C1=O)c1ccc(Br)o1 (centres undefined)	i	7%	0%	-31%	2%	16%	.	.	.	.
COc1ccc(CCNC(=O)CNS(=O)(=O)c2ccc(Cl)cc2)cc1	i	-3%	-5%	-7%	?	?	-5%	4%	2%	-16%
Cc1cc(C)c(S(=O)(=O)Nc2ccc3c4c(cccc24)CC3)c(C)c1	?	-31%	-101%	-39%	8.9µM*	3.7µM*	12µM*	?	9.2µM*	33%
COc1ccc(OC)c(NC(=O)c2nc(S(=O)(=O)Cc3ccccc3)ncc2Cl)c1	18µM*	-25%	0.58µM*	7.9µM*	3.5µM*	0.58µM*	4.6µM*	6.5µM*	3.7µM*	10µM*
CC(=O)Oc1c(Br)cc(N(C(C)=O)S(=O)(=O)c2ccccc2)c2ccccc12	i	?	?	-91%	8.9µM*	6.5µM*	16µM*	?	13µM*	?
O=C(c1ccc(Cl)cc1)C(CN1CCCCC1)c1ccccc1 (centres undefined)	.	?	1.6µM*	5.6µM*	5.6µM*	2.1µM*	13µM*	18µM*	2.3µM*	?
C(=C\c1ccccc1)/CN1CCN(C(c2ccnc3ccccc23)c2nnnn2C2CCCCC2)CC1 (centres undefined)	?	?	23µM*	-1%	11µM*	18µM*	18µM*	?	18µM*	46%
COC(=O)c1[nH]c2ccccc2c1NC(=O)CN1CCN(C(=O)c2ccco2)CC1	i	-3%	?	7%	-4%	?	.	.	.	.
c1ccc(-c2csc3ncnc(NCC4COc5ccccc5O4)c23)cc1 (centres undefined)	?	?	0.73µM*	-17%	3.5µM*	0.92µM*	2.6µM*	?	15µM*	19%
Cc1ccccc1C(=O)NCCCNC(=O)c1ccccc1C	i	-11%	-2%	-15%	-7%	-4%	.	.	.	.
CCN(CC)c1ccc(Nc2nc(N3CCOCC3)c3ccccc3n2)cc1	i	-35%	4.6µM*	-94%	10µM*	3.3µM*	?	21µM*	?	30%
Nc1ncnc2c1ncn2[C@@H]1O[C@H](C(=O)NCc2ccc(OC(F)(F)F)cc2)[C@@H](O)[C@H]1O	i	16%	4%	-29%	?	-4%	?	-15%	-15%	-1%
O=C(Cc1cccs1)N=Nc1c(O)[nH]c2ccccc12	?	-16%	-5%	-4%	5%	41%	.	.	.	.
Cc1ccc(NC(=O)N2CCN(C(=O)c3nsc4ccccc34)CC2)cc1C	.	.	?	-18%	-1%	?	.	.	.	.
O=C(CCn1ccc2cc(S(=O)(=O)N3CCCC3)ccc21)NCc1cccc(F)c1	i	-4%	?	-11%	2%	?	.	.	.	.
COc1ccc(S(=O)(=O)c2nnn(-c3cc(Cl)c(OC)cc3OC)c2C)cc1	i	?	-4%	-3%	-20%	-19%	.	.	.	.
COC(=O)N/N=C/c1cn(CCOc2ccccc2)c2ccccc12	?	17%	0%	-6%	?	?	7.3µM*	3.3µM*	-5%	19%
COc1ccc(S(=O)(=O)n2nc(-c3ccc(Cl)cc3)cc2N)cc1	?	-34%	?	-18%	13µM*	?	?	?	?	32%
COc1ccc(/C=C/C(=O)NCCCN2CCCCCC2)cc1	i	-4%	1%	0%	8%	22%	.	.	.	.
O=C(c1cc(S(=O)(=O)Nc2ccccc2F)c(Cl)cc1Cl)N1CCN(CCO)CC1	i	.	-21%	-12%	?	-15%	-2%	-1%	?	-2%
CN(C)CCCN(C(=O)c1ccc(S(=O)(=O)N2CCc3ccccc32)cc1)c1nc2ccc(F)cc2s1	i	?	?	-53%	?	?	.	.	.	.
O=C(N/N=C/c1cn(Cc2ccccc2)c2ccccc12)c1ccncc1	.	-22%	-15%	0%	?	?	1.2µM*	2.3µM*	4%	-22%
Cc1ccc(NC(=O)CSc2nnc(-c3cccnc3)s2)cc1	?	-1%	-1%	4%	1%	-4%	.	.	.	.
CN1/C(=C\C=C2/SC(=S)N(CC(=O)O)C2=O)C(C)(C)c2ccccc21	i	.	-30%	-19%	103%	?	.	.	.	.
COc1ccc(S(=O)(=O)N(CCCN2CCCC2=O)Cc2cc3cc(C)c(C)cc3[nH]c2=O)cc1	?	0%	?	13%	-19%	?	.	.	.	.
